# Experimental data as given in article PMC4336329 (PLoS ONE, 2015).
# Among all 310,000 compounds or so, about 14,000 (4.5%) showed an effect of 50% or more. Effects have a minus sign here. The sample holds strong results, similar compounds and a random draw of the others, so the mix is not that of the screen.
# Biological target: human ether-à-go-go-related gene (hERG) potassium channel (human, UniProt Q12809)
# Test: primary screen, population patch clamp on CHO cells stably expressing hERG; higher = less effect of the substance
# 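Further: peak tail current of the secondary pulse compared with the same well before compound.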
# Sequence of human ether-à-go-go-related gene (hERG) potassium channel (Q12809 whole entry, looked up): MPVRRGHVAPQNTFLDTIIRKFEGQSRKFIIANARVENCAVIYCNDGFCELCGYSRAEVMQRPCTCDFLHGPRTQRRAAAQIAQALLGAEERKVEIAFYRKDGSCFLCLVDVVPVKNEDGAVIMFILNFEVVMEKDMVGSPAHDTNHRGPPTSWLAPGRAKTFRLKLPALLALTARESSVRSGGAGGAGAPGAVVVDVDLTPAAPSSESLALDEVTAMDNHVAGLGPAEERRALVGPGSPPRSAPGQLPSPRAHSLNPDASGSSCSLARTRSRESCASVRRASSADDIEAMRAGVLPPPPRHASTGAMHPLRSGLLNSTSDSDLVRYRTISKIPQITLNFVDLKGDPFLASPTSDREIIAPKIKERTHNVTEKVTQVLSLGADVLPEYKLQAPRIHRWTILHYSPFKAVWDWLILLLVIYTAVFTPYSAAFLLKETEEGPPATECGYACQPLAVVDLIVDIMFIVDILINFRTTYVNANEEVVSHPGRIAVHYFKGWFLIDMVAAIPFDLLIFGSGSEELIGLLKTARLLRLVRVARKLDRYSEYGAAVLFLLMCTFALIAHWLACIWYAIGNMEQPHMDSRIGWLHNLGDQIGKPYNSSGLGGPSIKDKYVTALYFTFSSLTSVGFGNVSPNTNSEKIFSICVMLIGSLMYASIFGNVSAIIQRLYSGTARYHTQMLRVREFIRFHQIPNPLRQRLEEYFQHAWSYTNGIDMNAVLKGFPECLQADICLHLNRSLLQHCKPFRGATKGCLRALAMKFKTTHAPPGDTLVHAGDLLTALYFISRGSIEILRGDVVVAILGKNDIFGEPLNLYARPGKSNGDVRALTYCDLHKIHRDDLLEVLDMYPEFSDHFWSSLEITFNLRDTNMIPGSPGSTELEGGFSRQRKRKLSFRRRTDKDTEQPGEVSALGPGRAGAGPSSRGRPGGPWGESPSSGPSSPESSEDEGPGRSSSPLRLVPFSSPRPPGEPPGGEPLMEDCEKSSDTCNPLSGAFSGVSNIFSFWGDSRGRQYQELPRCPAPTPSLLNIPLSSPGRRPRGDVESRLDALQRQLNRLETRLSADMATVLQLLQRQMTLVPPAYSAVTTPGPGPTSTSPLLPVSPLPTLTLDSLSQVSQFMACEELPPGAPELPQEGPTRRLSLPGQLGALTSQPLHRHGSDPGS
row,SMILES,"hERG current change (%, negative = inhibition) at 10uM"
1,C=CCn1c(SCC(=O)Nc2ccc3c(c2)OCO3)nnc1-c1ccccc1OC,-7.02%
2,Br.CCOC(=O)CN1C2=NCCCN2c2ccccc21,2.95%
3,O=C(O)c1cc(N/N=C/c2c[nH]c3ccccc23)ccc1Cl,10.3%
4,Nc1nc(CSc2ncn[nH]2)nc(Nc2ccc(F)cc2)n1,6.74%
5,Cc1ccc(SCCSc2ncccn2)cc1,-2.38%
6,O=C(Nc1nccs1)c1ccc(Cl)cc1[N+](=O)[O-],-9.1%
7,COc1cc(NC(=S)NCCSc2ccc(C)cc2)cc(OC)c1,-1.01%
8,COC(=O)c1cc(-c2ccc(Br)cc2)on1,8.48%
9,CC(C)OCCCn1c(=N)c(S(=O)(=O)c2ccccc2)cc2c(=O)n3ccccc3nc21,-43.6%
10,CC(C)C[C@H](NC(=O)C1(c2ccccc2)CCN(C(=O)OC(C)(C)C)CC1)C(=O)N1CCC[C@H]1C(=O)O,9.37%
11,Cc1noc(C)c1NC(=O)N1CCN(Cc2ccccc2)CC1,8.04%
12,COc1ccc(N2CCN(C3CCCN(Cc4cccc(OC)c4)C3)CC2)cc1 (stereo not shown),-64.4%
13,CCC(CC)NC(=O)COC(=O)c1ccc(OCC(=O)Nc2ccccc2OC)c(OC)c1,11.4%
14,C/C(=C\c1ccc(C)o1)C(=O)c1c(C)cc(C)[nH]c1=O,11.5%
15,N#CCn1nnc(-c2ccc3c(c2)OCO3)n1,-4.09%
16,COc1cc(NC(=O)CCCN2C(=O)NC(C)(C)C2=O)cc(OC)c1,12.2%
17,Cc1cc(-c2nn(-c3ccccc3F)cc2CN(C)CC(O)CO)c(C)s1 (stereo not shown),-22.3%
18,CCOC(=O)c1cc2c(=O)n3cccc(C)c3nc2n(Cc2ccco2)c1=NC(=O)c1ccccc1,-37.2%
19,O=C(Nc1cccc(C(F)(F)F)c1)C(Sc1cccc[n+]1[O-])c1ccccc1 (stereo not shown),-42.7%
20,Cc1ccn(CC(=O)NC2CCCN(Cc3ccc(CC(C)C)cc3)C2)n1 (stereo not shown),-55.2%
21,CCOC(=O)C(Sc1nnc(-c2ccncc2)o1)C(C)=O (stereo not shown),27.7%
22,COc1ccc(/C=C/C(=O)Nc2ccccc2C(=O)O)cc1,7.91%
23,O=C(NC1CCS(=O)(=O)C1)c1ccc(-c2ccc(Br)cc2)o1 (stereo not shown),-20.9%
24,Cc1occc1C(=O)N1CCN(c2ccc([N+](=O)[O-])cc2)CC1,-77.7%
25,COc1ccc(NC(=O)/C(=C\c2ccc(OS(=O)(=O)c3ccc(C)cc3)cc2)NC(=O)c2ccccc2)cc1,17.1%
26,Cc1nnc2ccc(-c3cccc(NS(=O)(=O)c4cc(F)ccc4F)c3)nn12,-0.0273%

row,SMILES,"hERG current change (%, negative = inhibition) at 10uM"
1,COc1cc(OC)cc(C(=O)NCC2CCCN(C(=O)c3oc(C)cc3C)C2)c1 (stereo not shown),-18.5%
2,O=S(=O)(Nc1ccc(-c2ccc3nncn3n2)cc1)c1cccc(F)c1,18.1%
3,CCn1c(COc2ccc(=O)n(-c3ccccc3)n2)nnc1SCc1ccc(OC)cc1,-67.7%
4,C[N+]1=C(/C=C/Nc2ccccc2)C(C)(C)c2ccccc21.[O-][Cl+3]([O-])([O-])[O-],-81.8%
5,Cl.O=C(CN1CCN(C2CCCCC2)CC1)Nc1ccccc1-c1ccccc1,-70.1%
6,CCN(C(=O)C(C)N1C(=O)/C(=C/c2cccs2)SC1=S)C1CCS(=O)(=O)C1 (stereo not shown),-27.3%
7,O=C(NCCCn1ccnc1)c1cc(-c2ccncc2)nc2ccccc12,-56.3%
8,NC(=O)c1ccsc1NC(=O)C1CCN(S(=O)(=O)c2cccs2)CC1,-52.4%
9,CC(C)N1CCC(N2CCN(Cc3cc4c(cc3Cl)OCO4)CC2CCO)CC1 (stereo not shown),-18.5%
10,Cc1cc(NC(=O)CSc2ccc3nnc(CCNS(=O)(=O)c4ccccc4)n3n2)no1,15.6%
11,CC(C)CNC(=O)c1ccccc1NC(=O)CCSc1ccccc1,-17.6%
12,CCCc1c2c(cc3c(=O)cc(C(=O)OCC)oc13)CCCC2,-0.971%
13,CCOC(=O)c1ccc(-c2ccc(CO)o2)cc1,-6.44%
14,O=C(Cc1ncc(C(F)(F)F)cc1Cl)NCc1cccnc1,17.1%
15,CCCCCCc1cc2cc(C(N)=O)c(=N)oc2cc1O,-59.8%
16,C=CCc1ccccc1OCC(O)CN1CCN(C(=O)OCC)CC1.Cl (stereo not shown),-11.3%
17,CCC(C)(CC(=O)Nc1nccs1)c1ccccc1 (stereo not shown),7.66%
18,Cc1ccc(N(CC(=O)NC2CCCCC2)C(=O)CCC(=O)Nc2nccs2)cc1,-4.93%
19,COc1ccc(C2(O)CN(c3ccc(C)cc3)C3=[N+]2CCCC3)cc1.[Br-] (stereo not shown),-37.5%
20,Cc1ccc([N+](=O)[O-])c(OCC(O)CNC(C)(C)C)c1.Cl (stereo not shown),3.01%
21,COc1cccc(CN(C)C(=O)c2ccc(N3CCCC3)c([N+](=O)[O-])c2)c1,-45.3%
22,CCCC[C@@H]1CNC(=S)N1CCCC,11%
23,COc1cc(C(=O)OC(C)CN2CCCC2)cc(OC)c1OC.Cl (stereo not shown),-12.2%
24,COc1cc2c(cc1OC)CN(c1ccc([N+](=O)[O-])cc1C#N)CC2,-50%
25,CN(Cc1ccccc1)C(=S)Nc1ccc2nc3n(c(=O)c2c1)CCCCC3,-78.1%
26,Brc1cccc(-c2nnc3sc(CNCc4ccco4)cn23)c1,-60.3%
